We go through 5 compounds from PubChem BioAssay.

Test [1] is described as follows: yeast TOR pathway RPL19A-GFP modulators, primary screen, cell-based, S. cerevisiae, multiplex flow cytometry (AID 1862).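 Note: lower values mimic rapamycin by blocking the RPL19A rise seen in DMSO cells.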 The settings on record: S. cerevisiae RPL19A-GFP strain, flow cytometry fluorescence, 3 h; at 10 µM; stronger effect = lower value.
Test [2] in a line: modulators of MEP2-GFP levels in yeast, primary screen, S. cerevisiae, multiplex flow cytometry (AID 1867;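 active = GFP response, as percent of the DMSO control, above the screen-wide mean plus 3 SD, about 139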;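 note: median GFP channel fluorescence of barcode-gated MEP2-GFP cells measured by flow cytometry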). The settings on record: S. cerevisiae MEP2-GFP strain, 3 h, at 10 µM, stronger effect = higher value, 100% means same as DMSO wells. For orientation: Flow cytometry measures light scatter and fluorescence of single cells or particles in a stream.
Test [3] can be described thus: modulators of CIT2-GFP expression in yeast, primary screen, S. cerevisiae, GFP fusion, multiplex flow cytometry (AID 1870;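 active = percent response above a set limit, the screen-wide mean plus 3 SD, cut at about 130% in these data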;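 note: barcoded CIT2-GFP strain pooled with four other GFP strains with rapamycin as positive control; median GFP fluorescence per well over plate mean of DMSO wells so 100% = DMSO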). The settings on record: 3 h, at 10 µM, stronger effect = higher value.
The nature of test [4]: modulators of LAP4-GFP expression in yeast, primary screen, S. cerevisiae, multiplex flow cytometry (AID 1873;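 active = GFP signal, as percent of the solvent control, above the screen mean plus 3 SD, about 149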). The note with it: 3 h, at 10 µM, stronger effect = higher value.
Test [5] can be described thus: modulators of AGP1-GFP expression in yeast TOR pathway, primary screen, cell-based, multiplex flow cytometry, S. cerevisiae (AID 1887;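 active = GFP signal above the screen-wide mean plus 3 SD, that is over about 124.5% of the solvent control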;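 note: AGP1-GFP fusion strain of S. cerevisiae within a five-strain barcoded multiplex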). The settings on record: 3 h, at 10 µM, stronger effect = higher value.
The nature of test [6]: inhibitors of CD8+ T cell-vesicle binding, pilot screen, LFA-1/ICAM-1 modulator project, MLPCN validation set, flow cytometry (AID 2523;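 active = response below a set limit, under 55% cells CD8-positive and vesicle-bound, and CD8 cells' 90th-percentile brightness under 279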;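 for vesicle binding response: mean PE anti-B7-1 fluorescence of CD8+ cells relative to row control; 100% = QL9-loaded vesicles with DMSO vehicle in the same plate row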). The note with it: 2C mouse CD8+ T cells, at 7 µM, stronger effect = lower value; double positive events: measured here: CD8+/vesicle+ event percentage.
Test [7] addresses Integrin beta-1 (Homo sapiens) + Integrin alpha-4 (Homo sapiens) (UniProt P13612+P05556). Briefly: inhibition of HUTS-21 binding to VLA-4, pilot screen, VLA-4 allosteric modulator project, U937 cells, HUTS-21 mAb, flow cytometry, validation set (AID 2674;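 active = inhibition above 50%, about 3 SD of the validation set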;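 note: antibody binding induced by the VLA-4 ligand LDV present at three times its Kd; 0% = LDV ligand with antibody and no compound and 100% = antibody without LDV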). The note with it: HUTS-21 LIBS mAb binding, at 6.7 µM, stronger effect = higher value, binding induced by LDV ligand.
A short description of test [8]: superoxide lowering in aged yeast cells, pilot screen, validation compound set (AID 2706;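 active = superoxide response below 65% of plate, a cut near 3 SD across the whole screen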;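 note: yeast exposed to compound for one week at 30 degrees C before staining; 100% = mean of all compound wells on the same plate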). The settings on record: S. cerevisiae aging, superoxide DHE fluorescence; at 10 µM, stronger effect = lower value.
Test [9] addresses Beta-adrenergic receptor kinase 1 (Homo sapiens) (UniProt P25098). As to the kind of experiment: GRK2 binders displacing RNA aptamer, biochemical, validation, human GRK2, bead flow cytometry (AID 488806;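 active = aptamer binding inhibition above 30%, about 3 SD of noise from non-fluorescent compounds; inactive = inhibition at or below 30%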). The note with it: bead-bound GRK2, FAM-aptamer displacement, at 10 µM, stronger effect = higher value.
Test [10] addresses AP-2 complex subunit beta (Homo sapiens) (UniProt P63010). Briefly: inhibitors of arrestin peptide binding to AP2, pilot screen, biochemical, validation set, GST-AP2 beads, flow cytometry (AID 504541;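 active = inhibition above 54%, about 3 SD of non-fluorescent compounds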;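 note: AP2 carries R879A mutation and is captured from E. coli lysate; bead-bound FITC arrestin peptide fluorescence measuring arrestin peptide binding to AP2; 0% = DMSO wells and 100% = excess unlabeled arrestin peptide control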). The note with it: FITC arrestin peptide, at 10 µM, stronger effect = higher value, AP2 beta2 appendage fragment, R879A mutant.
Test [11] can be described thus: yeast V-ATPase proton transport modulators, S. cerevisiae, pHLuorin, HTS validation (AID 504600; in the data active = response above about 15%;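 note: plate controls were DMSO for no effect and reference compound for full effect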). The settings on record: S. cerevisiae pHLuorin cytosolic pH, at 10 µM, stronger effect = higher value.
For test [12], the system named is anti-desmoglein-3 scFv antibody binding to human DSG3. Briefly: inhibitors of anti-DSG3 scFv binding to DSG3, pilot screen, biochemical, validation compound set, bead-based, flow cytometry (AID 588368;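 active = binding below the plate cutoff, the plate median minus 3 SD, with a reading above zero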;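 note: signal is the median channel fluorescence of bead-bound GFP antibody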). The note with it: Protein G beads, DSG3-Fc, scFv-GFP binding, at 10 µM, stronger effect = lower value.
A short description of test [13]: inhibitors of fungal efflux pumps CDR1, CDR2, MDR1, pilot screen, validation compound set, multiplex, phenotypic (AID 588506;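 active = efflux inhibition above 0.42, the validation set average plus 4 SD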;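 note: Nile Red retained in cells so higher fluorescence means more efflux inhibition; 0 = negative control wells and 1 = enniatin B 25 µM full block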). The note with it: S. cerevisiae pump-expressing triplex, Nile Red efflux flow cytometry; at 10 µM; stronger effect = higher value; the pumps come from Candida albicans.
In test [14] the target is ATP-binding cassette sub-family B member 6 (Homo sapiens) (UniProt Q9NP58). Briefly: ABCB6 transporter inhibitors, pilot screen, K562-ABCB6 cells, flow cytometry, validation set (AID 588550;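 active = inhibition above the screen-wide mean plus 3 SD, about 51%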;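 note: 0% = DMSO wells and 100% = benzethonium chloride 70 µM positive control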). The settings on record: K562-ABCB6 porphyrin accumulation, 1 h, at 10 µM, stronger effect = higher value.
Test [15] in a line: promoters of myeloid differentiation in arrested cells, primary screen, cell-based, GFP/MAC1 double positive, flow cytometry, validation set (AID 588685;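 active = differentiation response of at least 50%, scaled between solvent and reference control, from cells with both markers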;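 note: compound exposure lasts four days before antibody staining and flow analysis; 0% = DMSO wells and 100% = 5 µM fulvestrant positive control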). The note with it: ER-HoxA9 marrow cells, stronger effect = higher value, normalized: vehicle 0, fulvestrant 100.

Inconclusive results are not listed. The source made the active and inactive calls. Cut-off read from the data, not from the text of the source, unless noted: active = percent of DMSO control GFP below about 86%; inactive = the rest, inconclusive results apart.

Integrin beta-1 (Homo sapiens) + Integrin alpha-4 (Homo sapiens), sequence (P05556 whole entry, looked up): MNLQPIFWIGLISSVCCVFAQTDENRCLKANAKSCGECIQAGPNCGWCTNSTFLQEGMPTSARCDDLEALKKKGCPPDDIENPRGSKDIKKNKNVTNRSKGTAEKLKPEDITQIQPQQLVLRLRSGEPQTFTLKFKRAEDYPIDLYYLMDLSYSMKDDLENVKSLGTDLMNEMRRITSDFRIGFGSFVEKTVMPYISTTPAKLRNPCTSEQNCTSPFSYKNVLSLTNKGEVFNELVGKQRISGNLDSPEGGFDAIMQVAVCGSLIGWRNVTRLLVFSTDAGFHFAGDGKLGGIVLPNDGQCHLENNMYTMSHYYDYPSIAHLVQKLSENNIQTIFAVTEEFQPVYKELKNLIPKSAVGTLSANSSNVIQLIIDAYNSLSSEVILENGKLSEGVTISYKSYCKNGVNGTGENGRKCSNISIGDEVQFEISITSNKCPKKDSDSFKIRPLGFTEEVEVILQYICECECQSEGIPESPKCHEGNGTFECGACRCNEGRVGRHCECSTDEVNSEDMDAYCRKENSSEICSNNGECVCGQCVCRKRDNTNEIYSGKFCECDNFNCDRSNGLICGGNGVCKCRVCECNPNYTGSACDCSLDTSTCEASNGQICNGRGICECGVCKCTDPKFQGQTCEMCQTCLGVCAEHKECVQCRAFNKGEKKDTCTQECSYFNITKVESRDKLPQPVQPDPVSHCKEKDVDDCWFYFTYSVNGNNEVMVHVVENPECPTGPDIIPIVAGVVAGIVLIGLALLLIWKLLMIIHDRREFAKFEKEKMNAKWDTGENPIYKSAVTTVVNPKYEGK
Integrin beta-1 (Homo sapiens) + Integrin alpha-4 (Homo sapiens), sequence (P13612 whole entry, looked up): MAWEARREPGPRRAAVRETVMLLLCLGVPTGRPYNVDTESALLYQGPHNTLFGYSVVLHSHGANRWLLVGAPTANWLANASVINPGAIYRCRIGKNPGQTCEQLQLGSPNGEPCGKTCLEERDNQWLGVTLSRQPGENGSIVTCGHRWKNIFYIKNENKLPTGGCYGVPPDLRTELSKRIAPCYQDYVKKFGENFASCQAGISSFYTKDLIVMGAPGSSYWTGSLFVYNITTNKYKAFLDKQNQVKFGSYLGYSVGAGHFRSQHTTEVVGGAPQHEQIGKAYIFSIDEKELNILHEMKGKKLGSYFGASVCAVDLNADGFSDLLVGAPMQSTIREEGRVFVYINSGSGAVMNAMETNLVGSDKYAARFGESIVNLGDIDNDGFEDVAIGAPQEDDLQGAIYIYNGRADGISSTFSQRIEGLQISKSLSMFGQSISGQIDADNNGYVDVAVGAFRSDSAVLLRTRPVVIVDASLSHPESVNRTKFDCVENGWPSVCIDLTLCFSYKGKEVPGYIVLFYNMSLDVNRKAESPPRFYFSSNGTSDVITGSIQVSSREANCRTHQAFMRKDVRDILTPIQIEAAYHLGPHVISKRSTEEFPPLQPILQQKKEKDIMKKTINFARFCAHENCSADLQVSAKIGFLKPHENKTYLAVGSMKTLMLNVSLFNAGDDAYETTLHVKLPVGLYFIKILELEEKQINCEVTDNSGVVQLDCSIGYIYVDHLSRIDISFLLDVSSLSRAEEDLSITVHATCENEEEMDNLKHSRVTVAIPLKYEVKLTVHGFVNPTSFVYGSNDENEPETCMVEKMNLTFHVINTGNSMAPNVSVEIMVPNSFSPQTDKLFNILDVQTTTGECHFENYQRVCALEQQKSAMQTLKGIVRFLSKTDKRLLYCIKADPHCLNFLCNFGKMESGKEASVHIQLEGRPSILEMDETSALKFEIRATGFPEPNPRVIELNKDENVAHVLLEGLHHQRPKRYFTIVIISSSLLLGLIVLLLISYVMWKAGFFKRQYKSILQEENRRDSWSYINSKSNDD
ATP-binding cassette sub-family B member 6 (Homo sapiens), sequence (Q9NP58 whole entry, looked up): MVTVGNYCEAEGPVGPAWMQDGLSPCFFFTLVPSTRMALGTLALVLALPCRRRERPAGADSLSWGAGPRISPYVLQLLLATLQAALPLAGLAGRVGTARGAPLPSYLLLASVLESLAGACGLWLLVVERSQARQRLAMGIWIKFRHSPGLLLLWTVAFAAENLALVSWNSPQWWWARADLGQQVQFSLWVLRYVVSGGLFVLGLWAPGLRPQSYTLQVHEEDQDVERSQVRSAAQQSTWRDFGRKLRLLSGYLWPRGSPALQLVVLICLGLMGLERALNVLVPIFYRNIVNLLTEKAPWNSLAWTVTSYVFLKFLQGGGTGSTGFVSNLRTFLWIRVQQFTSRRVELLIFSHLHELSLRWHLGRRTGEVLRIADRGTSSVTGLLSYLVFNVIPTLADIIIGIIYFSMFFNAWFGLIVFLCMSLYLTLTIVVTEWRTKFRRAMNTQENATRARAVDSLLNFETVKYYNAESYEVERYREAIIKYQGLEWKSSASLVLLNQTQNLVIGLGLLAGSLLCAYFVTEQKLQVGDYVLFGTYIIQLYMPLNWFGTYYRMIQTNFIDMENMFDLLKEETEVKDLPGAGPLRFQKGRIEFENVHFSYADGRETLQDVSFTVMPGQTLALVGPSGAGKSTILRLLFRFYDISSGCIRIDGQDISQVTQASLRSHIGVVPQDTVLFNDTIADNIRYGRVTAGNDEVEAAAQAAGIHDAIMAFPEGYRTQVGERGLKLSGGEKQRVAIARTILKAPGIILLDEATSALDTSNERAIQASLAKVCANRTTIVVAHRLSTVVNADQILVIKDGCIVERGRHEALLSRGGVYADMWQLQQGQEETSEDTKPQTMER
Beta-adrenergic receptor kinase 1 (Homo sapiens), sequence (P25098 whole entry, looked up): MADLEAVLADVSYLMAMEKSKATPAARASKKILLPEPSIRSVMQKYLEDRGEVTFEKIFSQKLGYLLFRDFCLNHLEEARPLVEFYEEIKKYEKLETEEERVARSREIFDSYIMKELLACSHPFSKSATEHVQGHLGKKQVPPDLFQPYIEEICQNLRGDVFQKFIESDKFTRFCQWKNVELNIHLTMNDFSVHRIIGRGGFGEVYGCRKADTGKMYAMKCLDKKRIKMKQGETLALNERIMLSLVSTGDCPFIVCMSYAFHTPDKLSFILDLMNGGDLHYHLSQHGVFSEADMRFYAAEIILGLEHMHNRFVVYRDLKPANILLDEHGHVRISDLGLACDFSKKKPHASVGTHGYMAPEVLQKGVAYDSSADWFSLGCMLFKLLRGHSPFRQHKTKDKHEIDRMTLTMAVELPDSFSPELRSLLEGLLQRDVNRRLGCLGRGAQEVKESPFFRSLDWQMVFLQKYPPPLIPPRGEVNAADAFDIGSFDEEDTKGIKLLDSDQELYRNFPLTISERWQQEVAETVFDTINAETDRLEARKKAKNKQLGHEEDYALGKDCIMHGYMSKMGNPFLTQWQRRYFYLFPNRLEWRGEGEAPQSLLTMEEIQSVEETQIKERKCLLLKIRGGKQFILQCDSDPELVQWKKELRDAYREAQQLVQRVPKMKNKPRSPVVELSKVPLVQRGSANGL
AP-2 complex subunit beta (Homo sapiens), sequence (P63010 whole entry, looked up, the tested form may be a part, one chain of several): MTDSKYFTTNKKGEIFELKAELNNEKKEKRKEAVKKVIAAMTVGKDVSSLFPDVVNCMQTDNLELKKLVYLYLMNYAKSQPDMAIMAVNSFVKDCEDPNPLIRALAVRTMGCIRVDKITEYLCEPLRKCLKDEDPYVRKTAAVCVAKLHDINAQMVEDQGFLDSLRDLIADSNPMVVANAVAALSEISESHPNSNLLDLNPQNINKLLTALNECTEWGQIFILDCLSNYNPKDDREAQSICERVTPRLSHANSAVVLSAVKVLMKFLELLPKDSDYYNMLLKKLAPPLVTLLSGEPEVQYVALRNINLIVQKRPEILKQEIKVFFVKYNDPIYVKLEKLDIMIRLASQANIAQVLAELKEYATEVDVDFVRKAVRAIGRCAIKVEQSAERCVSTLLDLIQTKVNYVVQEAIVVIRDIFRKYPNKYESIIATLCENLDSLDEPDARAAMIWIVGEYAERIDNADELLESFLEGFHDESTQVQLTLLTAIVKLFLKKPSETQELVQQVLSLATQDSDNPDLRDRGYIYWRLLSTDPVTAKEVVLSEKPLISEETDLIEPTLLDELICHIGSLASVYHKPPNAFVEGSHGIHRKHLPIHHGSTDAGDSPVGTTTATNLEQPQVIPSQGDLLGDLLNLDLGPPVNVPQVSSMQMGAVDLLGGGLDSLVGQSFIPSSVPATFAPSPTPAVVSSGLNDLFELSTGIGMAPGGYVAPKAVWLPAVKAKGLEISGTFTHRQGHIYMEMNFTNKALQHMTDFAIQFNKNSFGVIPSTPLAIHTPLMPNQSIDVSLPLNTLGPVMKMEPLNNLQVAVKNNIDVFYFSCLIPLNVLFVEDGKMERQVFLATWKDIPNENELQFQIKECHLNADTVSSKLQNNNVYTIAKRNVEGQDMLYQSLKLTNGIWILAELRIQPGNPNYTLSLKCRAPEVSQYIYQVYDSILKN

As usually defined, the inhibition is the drop in the measured response relative to a control, in per cent. Take `O=C(c1ccc(-c2ccccc2)c(F)c1)C1CCCN(C(=O)c2cncs2)C1` (stereo not given): the percent of DMSO control GFP in test [1] is 100% (inactive). Moreover, the GFP response vs DMSO in test [2] is 103% (inactive); in [4], 108% (inactive). Also, in [3], the percent response of DMSO control is 95.9% (inactive). Besides, the GFP response, % of DMSO in test [5] was 91.8% (inactive). Further, the double positive events in test [6] is 49.8%. In test [6], the vesicle binding response is 157% (inactive). Further, the inhibition was 11.9% (inactive) in test [7], -11% (inactive) in [10] and 9% (inactive) in [14]. Also, in test [8], the superoxide response (% of plate) is 132% (inactive). Further, the aptamer binding inhibition in [9] was 7% (inactive). For the same compound, the response in [11] is 13.7% (inactive). Also, the binding (% of control) in test [12] was 101% (inactive). Besides, the efflux inhibition (fraction of control) in test [13] was -0.47 (inactive). In addition, the differentiation response in test [15] is -14.7% (inactive).
As for `Cc1ccc2[nH]c3c(c2c1)CN(C)CC3`, the percent of DMSO control GFP in test [1] was 102% (inactive). Also, the GFP response vs DMSO was 107% (inactive) in test [2] and 97.4% (inactive) in test [4]. The percent response of DMSO control in test [3] was 97.9% (inactive). The GFP response, % of DMSO in test [5] was 100% (inactive). This compound also displayed a double positive events in [6] of 63.4%. In test [6], the vesicle binding response is 188% (inactive). In addition, the inhibition in [7] was 9.09% (inactive); in [10] it was 15.9% (inactive); in [14], 12% (inactive). Also, the superoxide response (% of plate) in [8] is 99.8% (inactive). Moreover, the aptamer binding inhibition in test [9] was 5% (inactive). Further, the response in [11] is -3.83% (inactive). In addition, the binding (% of control) in test [12] is 105% (inactive). Also, in [13], the efflux inhibition (fraction of control) was -0.09 (inactive). The differentiation response in [15] was -8.27% (inactive).
On to `OCCN1CCN(CCCN2c3ccccc3Sc3ccc(Cl)cc32)CC1`, for which the percent of DMSO control GFP in [1] was 104% (inactive). The GFP response vs DMSO in test [2] is 104% (inactive); in [4], 112% (inactive). Moreover, the percent response of DMSO control in test [3] was 100% (inactive). In addition, the GFP response, % of DMSO in test [5] was 121% (inactive). The same compound gave a double positive events in test [6] of 64.3%. In [6], the vesicle binding response is 268% (inactive). Moreover, the inhibition in [7] is 68.7% (active); in [10] it was 29.9% (inactive); in test [14] it was -3% (inactive). In addition, the superoxide response (% of plate) in test [8] is 111% (inactive). The aptamer binding inhibition in [9] is -10% (inactive). In test [11], the response is 5.46% (inactive). Further, in test [12], the binding (% of control) is 115% (inactive). In addition, the efflux inhibition (fraction of control) in test [13] was 0.71 (active). Moreover, the differentiation response in test [15] was -11.9% (inactive).
`COc1cc(OC)cc(C(=O)N[C@@H](CCSC)c2nc3ccccc3[nH]2)c1`: the percent of DMSO control GFP in [1] was 98% (inactive). The values for the GFP response vs DMSO in test [2] and in [4] were 88.7% (inactive) and 91.3% (inactive), respectively. In addition, the percent response of DMSO control in [3] was 105% (inactive). For the same compound, the GFP response, % of DMSO in [5] was 96.4% (inactive). Moreover, in test [6], the double positive events worked out at 49.2%. Further, the vesicle binding response in test [6] was 158% (inactive). The inhibition in [7] is -13.3% (inactive); in [10], -7.65% (inactive); in [14], 3% (inactive). In addition, the superoxide response (% of plate) in test [8] is 98.5% (inactive). In test [9], the aptamer binding inhibition is 1% (inactive). For the same compound, in [11], the response was 0.15% (inactive). Also, the binding (% of control) in test [12] is 99.3% (inactive). Moreover, the efflux inhibition (fraction of control) in [13] was -0.12 (inactive). Moreover, in [15], the differentiation response is -8.27% (inactive).
As for `COc1ccccc1C1C(C#N)=C(N)Oc2c1oc(CO)cc2=O` (stereo not given), the percent of DMSO control GFP in test [1] is 102% (inactive). For the same compound, the GFP response vs DMSO is 96.9% (inactive) in [2] and 103% (inactive) in test [4]. Besides, in test [3], the percent response of DMSO control was 111% (inactive). For the same compound, the GFP response, % of DMSO in test [5] is 107% (inactive). This compound also had a double positive events in test [6] of 52%. The vesicle binding response in [6] was 174% (inactive). Further, the inhibition is -11.4% (inactive) in test [7], -6.41% (inactive) in [10] and 9% (inactive) in [14]. Moreover, in [8], the superoxide response (% of plate) was 103% (inactive). Besides, the aptamer binding inhibition in test [9] is 2% (inactive). Further, the response in test [11] was 2.3% (inactive). Moreover, in test [12], the binding (% of control) was 95.9% (inactive). The efflux inhibition (fraction of control) in test [13] was 0.03 (inactive). For the same compound, the differentiation response in test [15] is -11.5% (inactive).
